Assay outcomes as filed in PubChem BioAssay.
Hits are enriched below; roughly 2.5% of the tested compounds scored in any of these assays.
HIV Env fusion: inhibitors of HIV-1 Env-driven cell-cell fusion, primary screen, HeLa-JRFL effector, CEM21 target cells, luciferase; inhibition, % at 12.3 µM; actives 1.1% (n = 360,000);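 active = mean replicate inhibition score of at least 50 and every replicate individually at or above 50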;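 also: 0% = plate neutral controls and 100% = maraviroc near 300 nM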
EWS-Fli block: EWS/Fli-driven NR0B1 reporter inhibitors, primary screen, A673 cells, NR0B1 luciferase, luminescence, MLPCN library. actives 0.67% (n = 350,000). AID 651661, 2012. inhibition, % at 12.6 µM. viability-normalised;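 active = mean inhibition of at least 50% after viability correction, with every replicate also passing that limit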;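 also: firefly luciferase signal divided by Alamar Blue viability fluorescence both relative to DMSO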
CFTR F508del cor: F508del CFTR correction, initial screen, CFBE line, single point; AID 720511, 2013; activity (quench increase), % at 7.58 µM; actives 0.36% (n = 350,000); CFBE cells, YFP halide quenching; stimulated with forskolin plus potentiator P3; % fluorescence drop versus neutral controls;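 active = mean added fluorescence quench of at least 8% versus neutral control, with both replicates also reaching 8%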;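 also: cells transiently co-express mutant CFTR-F508del with the halide-sensitive YFP; corrector assay measuring rescue of mutant channel to the surface after 24 h compound exposure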
GAA850 FXN act: FXN promoter activators, primary screen, cell-based, luciferase luminescence, HEK293 lucGAA850; HEK293 lucGAA850 FXN promoter luciferase reporter, 24 h; percent of 10 µM SAHA response; activation, % at 6 µM; actives 0.56% (n = 360,000);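 active = activation above the average of all compounds screened plus 3 SD, cutoff fixed separately per campaign, cut at about 7.5% in these data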;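 also: 0% = DMSO wells and 100% = 10 µM SAHA wells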
PAX8 inh HTS: inhibitors of PAX8-driven TPO luciferase reporter, primary screen, RMG-I cells, single concentration. SteadyGlo, 24 h. inhibition, % at 12.6 µM. actives 1.2% (n = 360,000). AID 652154, 2013;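 active = mean replicate inhibition at least 60% with every replicate also reaching 60%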;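 also: luciferase light reporting Pax8 driven TPO promoter activity; plate controls were median of neutral control wells for no effect and mitoxantrone controls for full effect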
Starred values were filed as active, the others as inactive; [ ] = dose if it differs, or a comment.

What do the screens show for `Cc1cc(C2=NNC(=NC3CC3)SC2)c(C)n1-c1ccccc1`?
HIV Env fusion: 40; EWS-Fli block: 89*; CFTR F508del cor: -1; GAA850 FXN act: -17; PAX8 inh HTS: 77*

Results for COc1ccc(C[C@H]2CCc3cnnn3COC[C@@H](C(C)C)NC2=O)cc1 ?
HIV Env fusion: -6[16.7 µM]; EWS-Fli block: -18; PAX8 inh HTS: -10

What do the screens show for `Cn1c(CCN2CCCC2)nc2cc(NS(=O)(=O)c3ccc(Cl)cc3)ccc21`?
HIV Env fusion: -1; EWS-Fli block: 29; CFTR F508del cor: 5; GAA850 FXN act: 3; PAX8 inh HTS: 101*

Results for CCS(=O)(=O)NCC(c1cccnc1)N1CCN(c2ccccc2OC)CC1 (stereo not drawn) ?
HIV Env fusion: -36; EWS-Fli block: -2; CFTR F508del cor: 2; GAA850 FXN act: 0; PAX8 inh HTS: 8

What do the screens show for `O=C(CSc1nc(=O)n2ccccc2n1)Nc1cccc2ccccc12`?
HIV Env fusion: inconclusive; EWS-Fli block: 13; CFTR F508del cor: -3; GAA850 FXN act: 0; PAX8 inh HTS: 33

Results for COCC#Cc1ccc2c(c1)O[C@@H](CN(C)Cc1ccc(F)cc1)[C@@H](C)CN([C@H](C)CO)S2(=O)=O ?
HIV Env fusion: 13[16.7 µM]; EWS-Fli block: 10; CFTR F508del cor: 1

What do the screens show for `COc1ccc(-c2cc(-c3ccccc3)c(C#N)c(S(C)(=O)=O)n2)cc1`?
HIV Env fusion: -101; GAA850 FXN act: 3; PAX8 inh HTS: 93*

What do the screens show for `CN(C)C(=O)OCc1c(-c2ccccc2)ncc2ccccc12`?
HIV Env fusion: -16; EWS-Fli block: 10; CFTR F508del cor: 3; PAX8 inh HTS: 3

How did CC(C)C(=O)Nc1ccc2c(c1)C(=O)N(C)[C@H]1CC[C@@H](CC(=O)NCc3ccc(F)cc3)O[C@@H]1CO2 do in these assays?
HIV Env fusion: 2[16.7 µM]; EWS-Fli block: 0; CFTR F508del cor: -1; PAX8 inh HTS: 1

How did O=S(=O)(N[C@H]1CC[C@H](CCn2cc(C3(O)CCCC3)nn2)O[C@@H]1CO)c1ccc(Cl)cc1 do in these assays?
HIV Env fusion: 21[16.7 µM]; EWS-Fli block: -3; CFTR F508del cor: 4; PAX8 inh HTS: 12

How did Cc1ccc(S(=O)(=O)N(C)C[C@@H]2Oc3ccc(NC(=O)Nc4ccc5c(c4)OCO5)cc3CC(=O)N([C@@H](C)CO)C[C@@H]2C)cc1 do in these assays?
HIV Env fusion: -137[16.7 µM]; EWS-Fli block: 63*; CFTR F508del cor: 0; PAX8 inh HTS: 52

How did CS(=O)(=O)N1C[C@@H](O)COC[C@H]2O[C@@H](CC(=O)NCc3ccccc3)CC[C@@H]21 do in these assays?
HIV Env fusion: -15[16.7 µM]; EWS-Fli block: -5; CFTR F508del cor: 0; PAX8 inh HTS: -4

What do the screens show for `Fc1ccccc1-c1nc(NCCCN2CCOCC2)c2ccccc2n1`?
HIV Env fusion: 4; EWS-Fli block: -2; CFTR F508del cor: 1; GAA850 FXN act: 4; PAX8 inh HTS: -14

How did Cc1ccc(N2C(=O)c3cccc4c([N+](=O)[O-])ccc(c34)C2=O)c2cccnc12 do in these assays?
HIV Env fusion: -204; EWS-Fli block: 17; CFTR F508del cor: 25*; GAA850 FXN act: -4; PAX8 inh HTS: 15

Results for C[C@H]1CN([C@@H](C)CO)C(=O)c2c(c3ccccc3n2C)-c2ccccc2CO[C@@H]1CN(C)C(=O)[C@@H](Cc1ccccc1)N(C)C ?
HIV Env fusion: 1[16.7 µM]; EWS-Fli block: -42; CFTR F508del cor: 1; PAX8 inh HTS: -2

How did O=c1c2ccccc2cnn1-c1nc2ccccc2[nH]1 do in these assays?
HIV Env fusion: 63*; EWS-Fli block: 91*; CFTR F508del cor: 0; GAA850 FXN act: -15; PAX8 inh HTS: 114*

What do the screens show for `CCOC(=O)CCCCCC(=O)Nc1ccc2c(c1)CC(=O)N([C@H](C)CO)C[C@H](C)[C@H](CN(C)S(=O)(=O)c1ccc(OC)cc1)O2`?
HIV Env fusion: 96*; EWS-Fli block: 19; CFTR F508del cor: -2; GAA850 FXN act: 3; PAX8 inh HTS: -13

How did Cc1nn(-c2ccccc2)c(C)c1-c1cc(C(=O)N/N=C/c2ccc(O)cc2)[nH]n1 do in these assays?
HIV Env fusion: -16; EWS-Fli block: -5; CFTR F508del cor: 2; GAA850 FXN act: -2; PAX8 inh HTS: 52

Results for CN1c2ccc(Br)cc2[C@H]2[C@H](CCN2C(=O)c2cccc(F)c2)[C@@H]1CO ?
EWS-Fli block: -9; CFTR F508del cor: -1; PAX8 inh HTS: -7

How did C[C@@H]1CN([C@@H](C)CO)C(=O)c2cccc(NC(=O)c3ccncc3)c2O[C@@H]1CN(C)C(=O)NC1CCCCC1 do in these assays?
HIV Env fusion: -8[16.7 µM]; EWS-Fli block: 0; CFTR F508del cor: 1; PAX8 inh HTS: 6

How did C[C@@H]1CCCCO[C@@H](CN(C)Cc2ccc(Cl)c(Cl)c2)[C@H](C)CN([C@H](C)CO)C(=O)c2cc(NS(=O)(=O)c3ccccc3)ccc2O1 do in these assays?
HIV Env fusion: 38[16.7 µM]; EWS-Fli block: 4; CFTR F508del cor: 0; PAX8 inh HTS: 93*

What do the screens show for `COc1cc(/C=N/NC(=O)c2cc(-c3c(C)nn(-c4ccccc4)c3C)n[nH]2)ccc1O`?
HIV Env fusion: -345; EWS-Fli block: -30; CFTR F508del cor: 14*; GAA850 FXN act: 1; PAX8 inh HTS: 69*

How did Cc1cccc(NC(=O)Nc2ccc3c(c2)C(=O)N(C)[C@@H]2CC[C@H](CC(=O)NCc4ccccc4Cl)O[C@H]2CO3)c1 do in these assays?
HIV Env fusion: 8[16.7 µM]; EWS-Fli block: -5; CFTR F508del cor: 3; PAX8 inh HTS: 13

Results for COc1ccc(S(=O)(=O)N(C)C[C@@H]2Oc3ccc(NC(=O)Nc4ccc5c(c4)OCO5)cc3C(=O)N([C@@H](C)CO)C[C@@H]2C)cc1 ?
HIV Env fusion: 32[16.7 µM]; EWS-Fli block: -6; CFTR F508del cor: 0

What do the screens show for `COCCn1c(SCc2ccc(Cl)cc2)nc2c1c(=O)[nH]c(=O)n2C`?
HIV Env fusion: 8; EWS-Fli block: 4; CFTR F508del cor: -1; GAA850 FXN act: 5; PAX8 inh HTS: 9

Results for Cc1ccc(-n2nc3c(N4CCC(C(=O)NCCc5cccs5)CC4)nnc(C)c3c2C)cc1 ?
HIV Env fusion: 12; CFTR F508del cor: 4; GAA850 FXN act: 0; PAX8 inh HTS: 71*

Results for O=[N+]([O-])c1ccc(C2CCCC/C2=N/OCc2ccccc2F)c([N+](=O)[O-])c1 (stereo not drawn) ?
GAA850 FXN act: -1

Results for C[C@@H]1CN([C@H](C)CO)C(=O)c2cc(NS(=O)(=O)c3ccc(Cl)cc3)ccc2O[C@@H](C)CCCCO[C@H]1CN(C)Cc1ccc(C(F)(F)F)cc1 ?
HIV Env fusion: 35[16.7 µM]; EWS-Fli block: 62*; CFTR F508del cor: 0; PAX8 inh HTS: 99*

How did Cc1noc(NS(=O)(=O)c2ccc(N/C=C\C(=O)c3ccccc3)cc2)c1C do in these assays?
HIV Env fusion: -1; EWS-Fli block: -9; CFTR F508del cor: 12*; GAA850 FXN act: 1; PAX8 inh HTS: -10

Results for C[C@@H]1CN([C@@H](C)CO)C(=O)Cc2cc(NC(=O)Cc3cn(C)c4ccccc34)ccc2O[C@H]1CN(C)S(=O)(=O)c1ccc(Cl)cc1 ?
HIV Env fusion: 8[16.7 µM]; EWS-Fli block: -7; CFTR F508del cor: 2; PAX8 inh HTS: 26

What do the screens show for `C[C@@H]1CCCCO[C@H](CN(C)C(=O)Nc2ccccc2)[C@@H](C)CN([C@@H](C)CO)C(=O)c2cc(NS(=O)(=O)c3ccc(Cl)cc3)ccc2O1`?
HIV Env fusion: -11[16.7 µM]; EWS-Fli block: 17; CFTR F508del cor: -1; PAX8 inh HTS: 66*

What do the screens show for `O=C(c1cccc(F)c1)N1CC(=O)N2[C@H](CO)[C@H](c3ccc(C#Cc4ccc(F)cc4)cc3)[C@H]2C1`?
EWS-Fli block: 9; CFTR F508del cor: 6
